Inconclusive results are not listed. Active and inactive are the calls of the source. How the source made its calls: active means hit-call score of the fitted dose curve at least 0.9, where 1 is the maximum; inconclusive means response in the unintended direction; inactive means score below 0.9.

Glucocorticoid receptor (Homo sapiens), sequence (P04150 whole entry, looked up): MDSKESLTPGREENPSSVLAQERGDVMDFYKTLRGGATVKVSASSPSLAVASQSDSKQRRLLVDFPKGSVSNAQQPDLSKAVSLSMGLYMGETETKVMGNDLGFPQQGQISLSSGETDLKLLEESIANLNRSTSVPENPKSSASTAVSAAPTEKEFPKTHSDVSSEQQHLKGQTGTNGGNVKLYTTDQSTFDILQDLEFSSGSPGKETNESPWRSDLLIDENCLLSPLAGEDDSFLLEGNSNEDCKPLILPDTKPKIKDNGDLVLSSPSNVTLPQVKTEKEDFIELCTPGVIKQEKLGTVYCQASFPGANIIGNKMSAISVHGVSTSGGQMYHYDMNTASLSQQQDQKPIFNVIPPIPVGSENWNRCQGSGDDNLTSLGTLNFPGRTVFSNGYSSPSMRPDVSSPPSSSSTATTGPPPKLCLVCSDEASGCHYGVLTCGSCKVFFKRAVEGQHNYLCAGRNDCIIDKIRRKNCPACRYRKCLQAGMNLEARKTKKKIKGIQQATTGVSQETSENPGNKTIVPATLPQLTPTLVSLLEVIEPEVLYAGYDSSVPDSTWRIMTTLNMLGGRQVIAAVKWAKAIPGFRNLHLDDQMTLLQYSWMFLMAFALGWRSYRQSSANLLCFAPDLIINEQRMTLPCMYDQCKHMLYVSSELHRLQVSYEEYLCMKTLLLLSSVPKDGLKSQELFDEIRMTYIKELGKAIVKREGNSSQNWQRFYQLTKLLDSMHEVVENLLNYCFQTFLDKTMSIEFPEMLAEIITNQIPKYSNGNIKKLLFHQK

The assay addresses Glucocorticoid receptor (Homo sapiens) (UniProt P04150). The assay is described as follows: ATG_GR_TRANS: Attagene TRANS-FACTORIAL HepG2 Assay for human Glucocorticoid Receptor (GR) (AID 2282978).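 Further: activators score as hits since higher reporter transcript over DMSO is fitted.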 Particulars: HepG2 Attagene TRANS GR reporter, mRNA transcription. As to the method:
ATG_TRANS is a cell-based, multiplexed-readout assay that uses HepG2, a human liver cell line, with measurements taken at 24 hours after chemical dosing in a 24-well plate.ATG_GR_TRANS is one of 30 assay component(s) measured or calculated from the ATG_TRANS assay. It is designed to make measurements of mRNA induction, a form of inducible reporter, as detected with fluorescence intensity signals by Reverse transcription polymerase chain reaction (RT-PCR) and Capillary electrophoresis technology.Data from the assay component ATG_GR_TRANS was analyzed into 1 assay endpoint. This assay endpoint, ATG_GR_TRANS, was analyzed in the positive analysis fitting direction relative to DMSO as the negative control and baseline of activity. Using a type of inducible reporter, measures of mRNA for gain-of-signal activity can be used to understand the reporter gene at the transcription factor-level as they relate to the gene NR3C1. Furthermore, this assay endpoint can be referred to as a primary readout, because this assay has produced multiple assay endpoints where this one serves a reporter gene function. To generalize the intended target to other relatable targets, this assay endpoint is annotated to the nuclear receptor intended target family, where the subfamily is steroidal.
Human liver HepG2 cells are transiently transfected with multiple reporter transcription units (MRTUs) in 6-well plates using FuGene 6 reagent (Roche; 3 ml FuGene/1 mg DNA). The MRTU constructs are regulated by a cis-regulating element (promoter). […] A major difference between the CIS and TRANS system is that in CIS activities of endogenous TFs are measured, whereas the TRANS assay evaluates changes in activities of exogenous, chimeric NR-Gal4 proteins. […] At the end of 24 hour incubation, total RNA was isolated using TriZol reagent (Invitrogen). The isolated RNA is then reverse-transcribed using oligo(dT) primer and Mo-MLV reverse transcriptase (Invitrogen) with DNAse I (Ambion) treatment for 30 min. The one-tenth of the produced cDNA was amplified by PCR using Taq DNA polymerase (Invitrogen) and two reporter sequence-specific primers. The PCR products were fluorescently labeled by primer extension with 6-arboxyfluorescein (6-FAM) 5'-labeled reporter sequence-specific primer (2 min at 95 C, 20 s at 68 C and 10 min at 72 C) and these products were digested with 5U of HpaI (New England Biolabs) for 2h at 37 C. The fragments were purified using Qiaquick PCR columns (Qiagen), analyzed on an ABI 3130xL genetic analyzer (Applied Biosystems) with peak positions identified by using a set of X-rhodamine (ROX)-labeled MapMarker1000 molecular weight standards (BioVentures). The raw capillary electrophoresis data was processed using Attagraph software (Attagene).
As for `CCCCCCCCn1sc(Cl)c(Cl)c1=O`, the compound was classed as inactive. Regarding `CCCCCCCCCc1ccc(OCCO)cc1`, the result was inactive.

Regarding `CC(C)=CCCC(C)O` (stereo not given), the call was inactive. As for `CCCCC(CC)COC(=O)c1ccc(N(C)C)cc1` (stereo not given), the result was inactive.

As for `CCCCOC(=O)C(C)O` (stereo not given), the compound was called inactive. Consider `O=C(O)C(F)(F)C(F)(F)C(F)(F)OC(F)(C(F)(F)F)C(F)(F)F`, for which the call was inactive. Consider `OCCCc1cccnc1`, for which the outcome was inactive. Consider `CSc1ccc(Cl)cc1`, for which the result was inactive.

Regarding `COCCOCCC[Si](C)(O[Si](C)(C)C)O[Si](C)(C)C`, the result was inactive.

Take `C=CC(=O)OCCC(F)(F)C(F)(F)C(F)(F)C(F)(F)F`: the outcome was inactive. As for `OCC1CCCO1` (stereo not given), the outcome was inactive. Next, `CCN(CC)c1ccc2c(c1)Oc1cc(N(CC)CC)ccc1C21OC(=O)c2ccccc21`: “inactive”; `Cc1cnccn1`: “inactive”; `c1ccc(C[P+](c2ccccc2)(c2ccccc2)c2ccccc2)cc1`: “inactive”. `Oc1ccc(C2(c3ccc(O)c(C4CCCCC4)c3)CCCCC2)cc1C1CCCCC1`: the result was inactive. As to `Nc1c(Br)cc([N+](=O)[O-])cc1Br`, the outcome was inactive. `CCN=c1cc2oc3cc(NCC)c(C)cc3c(-c3ccccc3C(=O)OCC)c-2cc1C`: the outcome was inactive. For the compound `C[C@]12CC[C@H]3C(=CCc4cc(O)ccc43)[C@@H]1CCC2=O`, the outcome was inactive. As for `CCOCN(C(=O)CS(=O)(=O)O)c1c(C)cccc1CC`, the compound was called inactive.

As to `CCOCOCC`, the result was inactive. Next, `Cc1ccc(O)c(-n2nc3ccccc3n2)c1`: “inactive”. Regarding `O=C1C=CC(=O)N1c1ccc(Cc2ccc(N3C(=O)C=CC3=O)cc2)cc1`, the compound was classed as inactive.

`O=C1c2ccccc2C(=O)c2c(Cl)cccc21`: the compound was classed as inactive. For the compound `CCC(C)CO` (stereo not given), the result was inactive.

Regarding `OCC(F)(F)C(F)(F)C(F)(F)CO`, the compound was classed as inactive. Consider `CC(C)CC=C(C=O)c1ccccc1`, for which the result was inactive.

For `O=S(=O)(O)CCC(F)(F)C(F)(F)C(F)(F)C(F)(F)C(F)(F)C(F)(F)C(F)(F)C(F)(F)F`, the compound was classed as inactive. As for `O=S(=O)(O)CCC(F)(F)C(F)(F)C(F)(F)C(F)(F)F`, the compound was classed as inactive. As to `CCCCCC/C=C/CCCCCCCC(=O)O`, the compound was called inactive. Consider `CCN(CC)c1ccc(N=Nc2ccccc2)cc1`, for which the compound was classed as inactive. For `CC(C)CCCC(C)CCO` (stereo not given), the compound was classed as inactive. `CCCC(=O)OCC(COC(=O)CCC)OC(=O)CCC`: the compound was classed as inactive. For `CC1=CCC2C(=O)OC(=O)C2C1` (stereo not given), the result was inactive.

Turning to `O=C(O)CCC(F)(F)C(F)(F)C(F)(F)C(F)(F)C(F)(F)C(F)(F)C(F)(F)F`, the compound was called inactive. Take `Cc1ccc([N+](=O)[O-])c(C)c1`: the result was inactive.

In the case of `O=c1[nH]cccc1O`, the result was inactive. With `COC(F)(C(F)F)C(F)(F)F` (stereo not given), the compound was called inactive. On to `FC(F)(F)C(F)(F)C(F)(F)CC1CO1` (stereo not given), for which the compound was called inactive. Next, `FC(F)(F)C(F)(F)C(F)(F)C(F)(F)C(F)(F)C(F)(F)CC[Si](Cl)(Cl)Cl`: “inactive”. Next, `C=CC(=O)OCC(F)(F)C(F)(F)C(F)(F)COC(=O)C=C`: “inactive”.

The values above are taken from PubChem BioAssay (EPA / NIEHS).
